HT1080 IDH1KD tx = toxicity to HT-1080 IDH1 knockdown cells (counter line) | HT-1080 IDH1 knockdown viability, ATP luminescence, 48 h | Potency, µM (series often up to 46.1 µM), for inactives: top-dose activity, negative = toxicity, most hits filed as cytotoxic | 360,000 tested, 2% active;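 also: potency is read from the fitted curve at half-maximal effect; 0% = DMSO wells and -100% = cell-free medium wells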
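After a 2 h attachment period, IDH1KD HT-1080 cells took pin-transferred compound for 48 h at 37 °C; ATP-based luminescence after 10 min room-temperature reagent incubation reported viability.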
DT40 TDP1 CPT = DT40-hTDP1 cell growth loss with CPT | Potency, µM (series often up to 46.2 µM), for inactives: top-dose activity change, negative = growth inhibition, most hits filed as inhibitors | chicken DT40 Tdp1-/-;hTDP1 cells + 20 nM CPT, ATP luminescence, 48 h | 420,000 tested, 12% active | AID 686979; also: potency is read from the fitted curve at half-maximal effect; nearly all actives have a fitted effect of over 55% in size
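Chicken DT40 Tdp1-/- cells stably complemented with human TDP1 were seeded at 400 cells/well in medium containing 20 nM camptothecin, exposed to pin-transferred compounds, and grown at 37 °C for at least 48 hr. Viability was read as ATP luminescence.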
TDP1 cell noCPT = qHTS for Inhibitors of human tyrosyl-DNA phosphodiesterase 1 (TDP1): qHTS in cells in absence of CPT | Potency, µM (series often up to 46.2 µM), without a hit: top-dose activity change, negative = growth inhibition, usual class: inhibitors | AID 686978, 2013 | 420,000 tested, 15% active | DT40 Tdp1-/- hTDP1 cells, no CPT, ATP luminescence, 48 h; also: potency is read from the fitted curve at half-maximal effect; nearly all actives have a fitted effect of over 55% in size
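Readout: luminescence from CellTiter-Glo after 30 min in the dark at RT. Cells: DT40 Tdp1-/- with stable hTDP1, 400/well. Exposure: compounds alone, ≥48 hr, 37 °C.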
IL1B secr inh = inhibitors of inflammasome signaling (IL-1 beta secretion); THP-1 LPS/ATP IL-1B secretion, AlphaLISA, 16 h; stronger effect = lower value; activity change, % at 57.5 µM; 360,000 tested, 4.7% active; in the data active = activity change below about -50%; inconclusive = mostly about -30% to -49%
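Secreted IL-1B measured by AlphaLISA bead assay after 16 h compound exposure of THP-1 cells; compounds (final up to 57.5 uM) added 1 h before LPS (250 ng/mL) and ATP (1.25 mM) stimulation; lower signal means less secretion.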
HT1080NT lethal = kills 2HG-producing HT-1080-NT fibrosarcoma cells. Potency, µM (series often up to 46.1 µM), without a hit: at the top dose activity, negative = less viability, usual class: cytotoxic. HT-1080-NT fibrosarcoma viability, CellTiter-Glo ATP luminescence, 48 h. 360,000 tested, 1.6% active;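 also: NT is the 2HG producing partner of a matched IDH1 knockdown line; potency is read from the fitted curve at half-maximal effect; 0% = DMSO-treated cells and -100% = media-only wells without cells; nearly all actives have a fitted effect of over 55% in size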
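Toxicity toward the 2HG-producing NT line was scored as %Activity, normalised to DMSO and no-cell wells, from CellTiter-Glo luminescence after 48 hours' treatment.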
The depositor's hits bear a star; ? = inconclusive; . = not tested or not shown. Compounds with a hit are over-represented: about 19% of the library has one in this group of screens. Unless noted, calls follow the shape of the dose curve; as a rule, active = well fitted curve in the direction sought with a large enough effect; inconclusive = small, poorly fitted or top-dose-only effect, or another doubt; inactive = no such curve, though single readings can be large; an effect the other way counts as inactive or inconclusive. Unless noted, % is scaled to controls: 0 for no effect and ±100 for the full control effect.

SMILES	HT1080 IDH1KD tx	DT40 TDP1 CPT	TDP1 cell noCPT	IL1B secr inh	HT1080NT lethal
CCCNC(=O)C1(C)CCCN(Cc2cc3ccccc3o2)C1 (centres undefined)	-2%	16µM*	23µM*	2	3%
COc1ccc2nc(C(F)(F)Cl)c(C#N)c(N)c2c1	-18%	?	?	-72*	-10%
Cc1c(C=O)ccc(N(C)C)c1C	.	12%	-11%	.	.
O=C(COC(=O)c1ccc2c(c1)OCCO2)NCCc1ccc(F)cc1	16%	-22%	9%	35	4%
O=C(c1ccc2c(=O)n3c(nc2c1)CCCCC3)N1CCc2ccccc21	4%	?	?	22	1%
CCCOc1ccc(-c2csc(N)n2)cc1[N+](=O)[O-]	11%	15µM*	10µM*	-28	1%
COC(=O)c1scc(-c2ccccc2)c1S(=O)(=O)Nc1cccc(C)c1C	.	?	26µM*	.	.
O=C(c1cccc(Cl)c1)c1nn(-c2ccccc2)c(=O)cc1C(F)(F)F	?	16µM*	?	-102*	?
COc1ccccc1-c1ccc2ncnc(N3CCN(C)CC3)c2c1	.	9.2µM*	7.3µM*	.	.
COc1ccc([N+](=O)[O-])c(O)c1C(C)=O	13%	13%	-3%	8	17%
O=C1NC2(CCCCC2)C(=O)N1c1cccc(Cl)c1	-2%	0%	-7%	-8	0%
Cc1ccc2nc(NCc3ccccc3)[nH]c2c1	3.7µM*	4.1µM*	4.6µM*	-73*	5.8µM*
O=C(NNC(=O)c1ccc(Cl)cc1Cl)Nc1ccccc1	30%	-1%	-5%	-19	29%
COc1ccccc1NC(=O)CSc1nnc(C2CCCCC2)n1-c1ccccc1	-20%	21µM*	12µM*	-24	-21%
Cc1cc(C)c(NC(=O)CSc2ncc3c(n2)-c2cc(Cl)ccc2N(C)S3(=O)=O)c(C)c1	.	0.16µM*	0.046µM*	.	.
COc1ccc(-c2noc(=O)n2Cc2ccccc2F)cc1	1%	-23%	2%	-30	-1%
COCC(C)n1c(C)cc(C(=O)COC(=O)c2c(C)nn(-c3ccccc3)c2C)c1C (centres undefined)	-3%	?	?	-56*	-1%
Cc1c(CCC(=O)NCCCN2CCCC2=O)c(=O)oc2cc(O)ccc12	7%	12%	5%	8	-1%
COc1ccccc1C(=O)NCCNC(=O)c1ccc(C)nc1	6%	-6%	0%	-1	23%
O=C(COc1ccccc1F)Nc1ccc(S(=O)(=O)NCc2ccco2)cc1	-17%	?	18µM*	-2	0%
CCON1C(=O)C(C)(C)N(OCC)C(=O)C1(C)C	8%	?	12µM*	22	18%
Cc1ccsc1C(=O)Nc1nc2ccccc2[nH]1	?	?	?	51	?
O=C(NC1CCCC1)C(c1ccc(Cl)cc1)N1CCc2ccccc21 (centres undefined)	2%	-13%	-10%	9	2%
COc1ccc(CC(=O)Nc2ccc(S(=O)(=O)NC(C)C)cc2)cc1	-19%	?	?	23	-4%
c1cc(SSc2ccncc2)ccn1	-17%	?	16µM*	?	3%

From PubChem
